Here are results for 14 molecules from PubChem BioAssay (NCI).

Test systems include NCI-H23 lung; NCI-H226 lung; NCI-H322M lung; HOP-62 NSCLC; NCI-H460 lung; HOP-92 NSCLC; NCI-H522 lung; 786-0 renal; COLO 205 colon; A549/ATCC NSCLC.
Assay in all cases: NCI-60 one-dose screen, 48 h (100 = growth as untreated, 0 = no growth, -100 = all killed)
What all share (conditions): 10 µM unless noted

About 83,000 compounds went through this panel and 20% of them were active in at least one assay; those are over-represented in the sample as a whole.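 Negative percent growth values reflect cell death: -40 means 40% of the cells present at the start died, and -100 means all died.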 Values without a mark were called inactive. Active and inactive are the calls of the source. How the source made its calls: active means growth percent below 10; inactive means the rest.

Turning to `CC1(C)CC2=C3C=C[C@@H]4[C@@]5(C)CCC(=O)C(C)(C)[C@@H]5CC[C@@]4(C)[C@]3(C)CC[C@@]2(C(=O)O)C[C@H]1O`, the growth was 23.2% in the assay on NCI-H23 lung; 25.5% with NCI-H226 lung; 26.6% in the assay with NCI-H322M lung; 30.1% with HOP-62 NSCLC; 18% in the assay with NCI-H460 lung; -7.2% (active) in the assay with HOP-92 NSCLC. Also, the values for the growth in the assay on NCI-H522 lung, in the assay on 786-0 renal and in the assay on COLO 205 colon were 26.4%, 17.2% and 29.2%, respectively.

Take `CC(=O)Oc1ccc(OC(C)=O)c2ccccc12`: the growth in the assay with NCI-H23 lung was 95.6%; in the assay on NCI-H226 lung, 74.9%; with NCI-H322M lung, 106%; with HOP-62 NSCLC, 90.2%; in the assay on NCI-H460 lung it was 107%; in the assay with NCI-H522 lung, 61.6%. The results for the growth in the assay on A549/ATCC NSCLC, in the assay with 786-0 renal and in the assay with COLO 205 colon were 98.7%, 107% and 112%, respectively.

`C=C1C(=O)O[C@H]2[C@H]1CC/C(COC(=O)NCc1ccc(Cn3c(=O)sn(-c4ccc(C#N)cc4)c3=O)cc1)=C\CC[C@@]1(C)O[C@@H]21`: the growth with NCI-H23 lung was 78.2%; in the assay on NCI-H226 lung, 95.5%; in the assay on NCI-H322M lung it was 104%; in the assay on HOP-62 NSCLC, 92.2%; with NCI-H460 lung, 104%; in the assay on HOP-92 NSCLC, 26.1%. The values for the growth in the assay with NCI-H522 lung, with 786-0 renal and with COLO 205 colon were -28% (active), 66.1% and 38.1%, respectively.

Consider `CCc1ccc(CCC(=O)Nc2ncc(Cc3cc(Cl)ccc3Cl)s2)o1`, for which the growth with NCI-H23 lung is 48.4%; in the assay with NCI-H226 lung it was 42.8%; in the assay on NCI-H322M lung, 36.7%; with HOP-62 NSCLC, 29.9%; in the assay with NCI-H460 lung, 10.3%; in the assay with HOP-92 NSCLC it was 51.6%. Moreover, the results for the growth in the assay with NCI-H522 lung, in the assay on 786-0 renal and in the assay with COLO 205 colon were 3.35% (active), 30.5% and 8.61% (active), respectively.

`COc1cccc(CCNc2ncnc3c2ncn3Cc2nnc3c4ccccc4c(Cl)nn23)c1`: the growth in the assay with NCI-H23 lung was 70.1%; with NCI-H226 lung, 66.6%; in the assay with NCI-H322M lung it was 52.8%; in the assay on HOP-62 NSCLC, 57.5%; in the assay on NCI-H460 lung, 61.5%; in the assay on HOP-92 NSCLC, 42.7%. Besides, the growth with NCI-H522 lung was 5.17% (active); in the assay on 786-0 renal, 57.7%; with COLO 205 colon, 90.9%.

With `CCOC(=O)c1nn(CC(O)c2ccccc2)c(NC(=O)Nc2cccc(F)c2)c1C` (stereo unspecified), the growth is 108% in the assay with NCI-H23 lung; 84.8% with NCI-H226 lung; 98.9% in the assay with NCI-H322M lung; 104% in the assay on HOP-62 NSCLC; 96.3% in the assay on NCI-H460 lung; 84.7% in the assay on NCI-H522 lung. The figures for the growth in the assay with A549/ATCC NSCLC, with 786-0 renal and in the assay with COLO 205 colon were 87.9%, 99.7% and 106%, respectively.

On to `COc1cc(C2C(C(=O)OCc3ccccc3)=C(C)NC(C)=C2C(=O)OCc2ccccc2)cc(OC)c1OC`, for which the growth with NCI-H23 lung was 29.3%; in the assay with NCI-H226 lung it was 32.2%; in the assay on NCI-H322M lung, 58%; in the assay on HOP-62 NSCLC, 51%; with NCI-H460 lung, 25.6%; with NCI-H522 lung, 25%. For the same molecule, the values for the growth with A549/ATCC NSCLC, in the assay with 786-0 renal and in the assay with COLO 205 colon were 23.4%, 25.2% and -47.7% (active), respectively.

Consider `C[C@]1(O)CC(=O)[C@]2(O)C3=C(C=C[C@]2(O)C1)C(=O)c1c(O)cccc1C3=O`, for which the growth is -6.78% (active) with NCI-H23 lung; 89.3% in the assay on NCI-H226 lung; 86.1% in the assay on NCI-H322M lung; 49% in the assay with HOP-62 NSCLC; 74.9% with NCI-H460 lung; -12.2% (active) in the assay with HOP-92 NSCLC. Also, the growth is -59.5% (active) with NCI-H522 lung, 9.83% (active) in the assay on 786-0 renal and -81.3% (active) with COLO 205 colon.

Regarding `Cc1ccc(-c2nc(N3CCNCC3)c3oc(-c4ccc(C)cc4)nc3n2)cc1`, the growth in the assay with NCI-H23 lung is 75.6%; in the assay with NCI-H226 lung, 97.6%; in the assay on NCI-H322M lung, 47.9%; with HOP-62 NSCLC it was 76.1%; in the assay with NCI-H460 lung, -68.3% (active); in the assay with HOP-92 NSCLC, 88.9%. Further, the values for the growth in the assay on NCI-H522 lung, in the assay with 786-0 renal and in the assay on COLO 205 colon were 76.1%, -92.2% (active) and -81.2% (active), respectively.

Regarding `CS(=O)(=O)c1ccc(NC(=O)c2ccccc2)nc1`, the growth is 108% in the assay on NCI-H23 lung; 103% in the assay with NCI-H226 lung; 111% with NCI-H322M lung; 95.6% in the assay on HOP-62 NSCLC; 105% in the assay on NCI-H460 lung; 68.9% with NCI-H522 lung. The growth was 96.3% in the assay on A549/ATCC NSCLC, 99.1% in the assay with 786-0 renal and 128% in the assay with COLO 205 colon.

As to `O=[N+]([O-])c1ccc(-c2cn3nc(-c4c[nH]c5ccccc45)sc3n2)cc1`, the growth in the assay with NCI-H23 lung was 88.1%; with NCI-H226 lung, 90.8%; in the assay on NCI-H322M lung it was 84.9%; in the assay with HOP-62 NSCLC it was 94.6%; in the assay with NCI-H460 lung, 98%; in the assay on NCI-H522 lung, 80.7%. The growth was 86.9% with A549/ATCC NSCLC, 103% with 786-0 renal and 108% with COLO 205 colon.

Consider `FC(F)(F)Oc1cccc(-c2cnc3ccc(-c4ccncc4)nn23)c1`, for which the growth is 15.6% in the assay on NCI-H23 lung; 33.5% in the assay with NCI-H226 lung; 27.4% with NCI-H322M lung; 20.2% in the assay with HOP-62 NSCLC; 17.6% with NCI-H460 lung; 1.55% (active) with NCI-H522 lung. Further, the growth was 11.5% with A549/ATCC NSCLC, 21.1% in the assay on 786-0 renal and 16.1% with COLO 205 colon.

As to `O=S(=O)(NCCNc1nccc(-c2c(-c3ccc(F)c(O)c3)nc3sccn23)n1)c1ccc(F)cc1`, the growth in the assay with NCI-H23 lung is 36.6%; with NCI-H226 lung, 83.6%; with NCI-H322M lung it was 47.6%; in the assay on HOP-62 NSCLC, 48.3%; with NCI-H460 lung, 21.9%; in the assay on HOP-92 NSCLC, 33.6%. Further, the growth with NCI-H522 lung is 28.5%; with 786-0 renal, 38.1%; in the assay on COLO 205 colon, 26.2%.

In the case of `N#C/C(=C\c1ccc(-c2cccc(C(F)(F)F)c2)o1)c1ccccc1`, the growth in the assay with NCI-H23 lung was 79.7%; in the assay with NCI-H226 lung it was 77.4%; in the assay on NCI-H322M lung it was 86%; in the assay on HOP-62 NSCLC, 88.1%; with NCI-H460 lung, 97.1%; in the assay on NCI-H522 lung, 84.6%. Moreover, the growth in the assay on A549/ATCC NSCLC is 94.3%; with 786-0 renal, 99.9%; in the assay with COLO 205 colon it was 101%.
